M1 ag – human M1 muscarinic receptor agonism; P11229; CHO-K1 hM1, Fluo-8 calcium fluorescence, agonist mode; 0% DMSO, 100% acetylcholine EC100; activation, % at 3 µM; 360,000 tested, 0.33% active;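 active means activation above the run's mean compound activation plus 3 SD, cut at about 16% in these data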;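 further: peak over basal fluorescence ratio within a 140 s kinetic read after compound addition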
Target sequence (P11229 whole entry, looked up): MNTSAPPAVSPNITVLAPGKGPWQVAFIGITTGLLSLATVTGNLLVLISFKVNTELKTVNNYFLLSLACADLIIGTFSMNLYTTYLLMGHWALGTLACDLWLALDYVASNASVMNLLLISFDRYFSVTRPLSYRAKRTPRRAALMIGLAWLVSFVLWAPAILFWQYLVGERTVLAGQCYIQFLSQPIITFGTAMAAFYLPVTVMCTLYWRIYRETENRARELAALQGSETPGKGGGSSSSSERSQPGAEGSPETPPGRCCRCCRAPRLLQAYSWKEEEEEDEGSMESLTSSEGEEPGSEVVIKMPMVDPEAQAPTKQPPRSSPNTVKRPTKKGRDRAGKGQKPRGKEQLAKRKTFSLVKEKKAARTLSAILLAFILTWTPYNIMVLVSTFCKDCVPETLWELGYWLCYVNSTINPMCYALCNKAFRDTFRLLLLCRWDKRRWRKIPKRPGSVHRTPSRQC
CHRM1 PAM – potentiates human M1 receptor response to acetylcholine; 360,000 tested, 0.088% active; P11229; activation, % at 3 µM; CHO-K1 hM1, Fluo-8 calcium fluorescence, ACh EC20; 0% = ACh EC20, 100% = maximal ACh; in the data active means activation above about 19%, passing the limit was not always enough
CHRM1 antagonist – blocks human M1 muscarinic receptor; P11229; CHO-K1 hM1, Fluo-8 calcium fluorescence, ACh EC80 antagonist; inhibition, % at 3 µM; 360,000 tested, 1.3% active; AID 588852;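 active means percent inhibition above its own plate's cutoff, namely the mean of that plate's compound wells plus 3 SD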;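 further: peak over basal fluorescence ratio during 140 s after agonist addition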
CHO-K1 Ca antag – nonselective inhibitor or artifact in parental CHO-K1 cells | 360,000 tested, 0.6% active | inhibition, % at 3 µM | ATP-induced calcium, Fluo-8 fluorescence;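 active means inhibition above a per-plate cutoff, the plate's mean sample inhibition plus 3 SD, cut at about 24% in these data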
CHO-K1 Ca PAM – M1 PAM counterscreen hit in parental CHO-K1 cells; ATP EC20, Fluo-8 calcium fluorescence; 0% at ATP EC20, 100% at ATP max; 360,000 tested, 0.02% active; activation, % at 3 µM;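 active means activation above the run cutoff, the mean activation of all test compounds plus 3 SD, cut at about 40% in these data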;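 further: peak over basal fluorescence ratio in a 140 s read after ATP addition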
M1 ag parental – counter-screen for M1 agonists: effect in parental CHO-K1 cells. Fluo-8 calcium fluorescence; scaled to maximal ATP response, vehicle zero. activation, % at 3 µM. 360,000 tested, 0.48% active; in the data active means activation above about 15%;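 further: untransfected CHO-K1 host cells lacking M1 receptor as counterscreen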
A number is an active result; n = inactive; x = no result given. Hits are enriched below; roughly 2.3% of the tested compounds scored in any of these assays.

SMILES | M1 ag | CHRM1 PAM | CHRM1 antagonist | CHO-K1 Ca antag | CHO-K1 Ca PAM | M1 ag parental
COc1cc([N+](=O)[O-])ccc1NC(=O)NCC1CCN(Cc2ccc(Cl)cc2)CC1 | n | n | n | n | n | 17
NC(CC(=O)NC(c1ccccc1)(c1ccccc1)c1ccccc1)C(=O)O (stereo not drawn) | n | n | n | n | n | n
Cc1cc(C(=O)O)ccc1-c1ccc(/C=C2\SC(=O)N(CC(=O)Nc3ccc4c(c3)OCO4)C2=O)o1 | n | n | n | 27 | n | n
O=C(CC1S/C(=N/N=C2CCCCCC2)NC1=O)Nc1ccc(Br)cc1F (stereo not drawn) | n | n | n | n | n | n
CC(C)=CCc1cc(-c2oc3cc(O)cc(O)c3c(=O)c2O)ccc1O | n | n | n | n | n | n
CCOC(=O)C1CCN(Cc2ccc(N(C)C)cc2)CC1 | n | n | n | 41 | n | n
COc1cccc(OC)c1OCCCN1CCC(Cc2ccccc2)CC1 | n | n | 45 | n | n | n
COc1ccc(CNC(=O)CCC(=O)n2ncc3cc(C)ccc32)cc1 | n | n | n | 24 | n | n
COc1ccc(C(=O)/C=C/c2ccc(N(C)C)cc2)c(OC)c1 | 69.2 | n | 53.0 | 45.0 | n | 82.2
CCOC(=O)Cc1csc(NC(=O)Nc2cccs2)n1 | n | n | n | n | n | 16
CN1C(=O)C(CC(=O)NCC2CCCCC2)SC1=Nc1ccccc1 (stereo not drawn) | n | n | n | n | n | n
CCCCN(C)C(=O)C1CCN(Cc2ccc(OCc3ccccc3)cc2)CC1 | n | n | 41 | n | n | n
COc1cc2c(cc1OC)C(c1ccc([N+](=O)[O-])cc1)N(C(C)=O)CC2 (stereo not drawn) | n | n | n | n | n | 16
CN(C)S(=O)(=O)N1CCC(Oc2cccc(C(=O)NCCC3=CCCCC3)c2)CC1 | n | n | n | n | n | 16
O=C(c1ccc2c3c(cccc13)CC2)C1CCCN(Cc2cccnc2)C1 (stereo not drawn) | n | n | n | n | n | n
CCC(Oc1ccccc1)C(=O)Nc1ccc(S(=O)(=O)Nc2ncccn2)cc1 (stereo not drawn) | n | n | n | n | n | n
Cc1ccnc(NC(=S)NC(=O)/C=C/c2ccc(Cl)cc2)c1 | n | n | n | n | n | n
CCc1nc2c(OCc3ccc(Cl)cc3)cccn2c1N(C)C(=O)c1ccco1 | n | n | n | n | n | n
CCOC(=O)C1CCCN(CC(O)COc2ccc(OC)cc2C(C)(C)C)C1 (stereo not drawn) | 60 | n | 32 | n | n | n
CCOC(=O)c1cnc2ccc(OCC)cc2c1N1CCN(c2ccccc2OC)CC1 | n | n | 34 | n | n | n
CC(=O)NS(=O)(=O)c1ccc(NC(=O)C(C)NS(=O)(=O)/C=C/c2ccccc2)cc1 (stereo not drawn) | n | n | n | n | n | n
CN1CCN(C(=O)c2cnc(Cc3c[nH]c4ccccc34)c(I)c2)CC1 | n | n | n | n | n | n
CCOC(=O)C1=CCN(S(=O)(=O)c2ccc(C)cc2)C1c1cccc(Cl)c1 (stereo not drawn) | n | n | n | 29 | n | n
O=C(c1ccc(=O)n(Cc2ccccc2)n1)N1CCN(C/C=C/c2ccccc2)CC1 | n | n | 41 | n | n | n
Cc1onc(-c2ccccc2)c1C(=O)NNC(=O)c1ccccc1 | n | n | n | n | n | n
SMILES | M1 ag | CHRM1 PAM | CHRM1 antagonist | CHO-K1 Ca antag | CHO-K1 Ca PAM | M1 ag parental
Cc1cccc(NC(=S)NC(=O)Cc2ccccc2)c1C | 16.9 | n | n | n | n | n
Cc1ccc2c(c1)C1CN(C)CCC1N2C(=O)c1ccc(Cl)c(S(=O)(=O)N2CCOCC2)c1 (stereo not drawn) | n | n | 79.0 | n | n | n
COc1ccccc1CNC(=O)COc1cc2c(c3oc(=O)cc(C)c13)CCC(C)(C)O2 | n | n | 33.5 | n | n | n
O=C(/C=C/c1ccccc1)c1ccc2c(c1)OCO2 | n | n | n | n | n | n
CCOC(=O)C1(Cc2ccccc2)CCCN(Cc2cccc(C(C)=O)c2)C1 (stereo not drawn) | n | n | n | n | n | 16
Cn1c(CCc2nc3ccccc3[nH]2)nnc1SCC#N | n | n | n | n | n | n
O=C(c1cccs1)N1CCC(c2nc3c(nnn3Cc3c(Cl)cccc3Cl)c(=O)[nH]2)CC1 | n | n | n | n | n | n
CN(C)CCCOC(=O)C1c2ccccc2Oc2ccccc21 | n | n | 97 | n | n | n
CC(C)CCN1CCN(CC(c2ccccc2)c2ccccc2)CC1CCO (stereo not drawn) | n | n | 35 | n | n | n
Cc1ccc(/C=N/Nc2nc(C)cc(C)n2)cc1 | n | n | n | n | n | n
Cc1ccc(Cl)cc1N1CCN(C(=O)CCS(=O)(=O)c2ccc3c(c2)NC(=O)CO3)CC1 | n | n | 37.0 | n | n | 15.5
CN(C)CCCC1(O)c2ccccc2C=Cc2ccccc21 | n | n | 73.3 | n | n | n
CCOC(=O)c1sc(NC(=O)Cn2nnc3sc4c(c3c2=O)CCC(C(C)(C)C)C4)nc1C (stereo not drawn) | n | n | n | 26 | n | n
O=C(NCC1CCN(Cc2cccc(Cl)c2)CC1)Nc1ccc(Cl)cc1 | n | n | n | n | n | n
CCn1c(CCC(=O)O)nc2cc(S(=O)(=O)N(C)C)ccc21 | n | n | n | 30 | n | n
Cc1noc(C)c1S(=O)(=O)N(C)C[C@H]1Oc2ccc(NC(=O)Cn3cnnn3)cc2C(=O)N([C@H](C)CO)C[C@@H]1C | n | n | n | n | n | n
CCc1ccc(OCC(=O)Nc2ccncc2)cc1 | n | n | n | n | n | 17
NS(=O)(=O)c1cccc(NS(=O)(=O)c2ccc(/C=C/C(=O)O)cc2)c1 | n | n | n | n | n | n
COc1ccc(C(=O)C2CCCN(Cc3cnc(N4CCOCC4)s3)C2)c(OC)c1 (stereo not drawn) | n | n | n | n | n | n
O=C1C=C(c2ccc(F)nc2)C[C@@H](c2ccc3c(c2)OCO3)C1 | n | n | n | n | n | n
O=C(N/N=C/c1ccc(Cl)cc1)c1sccc1OCc1ccc(F)cc1 | n | n | n | n | n | n
Cc1cccc(C2N(c3ccc(F)cc3)C(=O)C3CCCN32)c1 (stereo not drawn) | n | n | n | 31 | n | n
O=C(CN1CCc2ccccc21)NCc1ccc2c(c1)OCO2 | n | n | n | 29 | n | n
COc1ccc(/C=C2\CC/C(=C\c3ccc(OC)c(OC)c3)C2=O)cc1OC | n | n | n | n | n | n
O=C(c1ccnc(Cl)c1)N1CCCC(N2CCN(c3ccccc3F)CC2)C1 (stereo not drawn) | n | n | n | n | n | n

Screens as filed in PubChem.
